SARS PLpro yeast = inhibitors of SARS-CoV papain-like protease in yeast. S. cerevisiae expressing SARS-CoV PLpro, growth rescue. Potency, µM (doses to about 32.9 µM), without a hit: top-dose activity, positive = growth rescue, actives largely listed as activators. hit rate 0.19% among 330,000. AID 485353; further: potency means the concentration at half of the fitted maximal effect; 0% is about no effect; nearly all actives have a fitted effect of over 55% in size
LmPK inh = LmPK (Leishmania mexicana) enzyme inhibition; Q27686; Potency, µM (titrated, usually from 57.5 µM), inactives show at the top dose activity change, negative = inhibition, most hits filed as inhibitors; purified LmPK, Kinase-Glo ATP luminescence, 1 h; AID 1721; hit rate 0.37% among 290,000; active means well fitted curve in the direction sought with a large enough effect; inconclusive means small, poorly fitted or top-dose-only effect, or another doubt; inactive means no such curve, though single readings can be large; an effect the other way counts as inactive or inconclusive; further: potency means the concentration at half of the fitted maximal effect; on the % scale 0 is the no-effect control and ±100 the full control effect
Target sequence (Q27686 whole entry, looked up): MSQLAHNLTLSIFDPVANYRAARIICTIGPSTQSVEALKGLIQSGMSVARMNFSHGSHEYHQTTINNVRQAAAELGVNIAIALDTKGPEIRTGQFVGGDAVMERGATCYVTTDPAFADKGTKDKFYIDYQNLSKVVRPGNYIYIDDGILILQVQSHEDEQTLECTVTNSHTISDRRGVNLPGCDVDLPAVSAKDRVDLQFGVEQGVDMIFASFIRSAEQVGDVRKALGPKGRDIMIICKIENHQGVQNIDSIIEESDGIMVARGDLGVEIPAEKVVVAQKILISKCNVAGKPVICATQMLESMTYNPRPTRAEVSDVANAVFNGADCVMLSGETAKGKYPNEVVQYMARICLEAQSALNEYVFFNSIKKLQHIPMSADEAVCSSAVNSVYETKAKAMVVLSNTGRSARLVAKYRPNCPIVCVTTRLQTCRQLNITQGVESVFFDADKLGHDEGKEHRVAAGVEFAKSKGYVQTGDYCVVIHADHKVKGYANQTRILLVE
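Purified LmPK (0.1 nM) with 0.5 mM PEP and 0.1 mM ADP in imidazole buffer pH 7.2 with MgCl2/KCl, 1 h at room temperature. ATP formed was read by luciferase luminescence and normalized to no-enzyme and uninhibited controls.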
NS1 inh = inhibitors of influenza NS1 protein function; Potency, µM (titrated, usually from 46.1 µM), without a hit: top-dose activity, positive = more growth; hit rate 0.4% among 270,000; AID 2326; further: potency means the concentration at half of the fitted maximal effect; actives are rising curves; nearly all actives have a fitted effect of over 50% in size
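Growth recovery, yeast-based: influenza A NS1 expressed in S. cerevisiae causes slow growth, and suppressors are detected by OD600. The parent strain without NS1 is used as positive control.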
Shiga inhibitor = blocks Shiga toxin action in Vero cells; Vero cells, Shiga toxin protein synthesis inhibition reporter; inhibition, % at 38.7 µM; hit rate 9.2% among 290,000; in the data active means inhibition mostly above about 28%, no sharp cut-off; inactive means mostly below about 43%; further: 0% is about no effect
Tb PYK inh = blocks Trypanosoma brucei pyruvate kinase | Potency, µM (titrated, usually from 76.8 µM), inactives show top-dose activity, negative = inhibition, hits mostly inhibitors | TbPYK enzyme, Kinase-Glo Plus ATP luminescence, 45 min | Q57TT1 | hit rate 0.12% among 410,000; active means well fitted curve in the direction sought with a large enough effect; inconclusive means small, poorly fitted or top-dose-only effect, or another doubt; inactive means no such curve, though single readings can be large; an effect the other way counts as inactive or inconclusive; further: potency means the concentration at half of the fitted maximal effect; on the % scale 0 is the no-effect control and ±100 the full control effect; nearly all actives have a fitted effect of over 50% in size
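In this concentration-response screen, enzyme-free wells defined baseline while DMSO plates tracked drift. Each reaction combined TbPYK, substrate, compound and 130 uM ADP for 45 min at room temperature. Kinase-Glo Plus luminescence gave the signal.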
CHX counter = counter-screen hit for Shiga toxin inhibitors, cycloheximide. cell reporter, cycloheximide protein synthesis inhibition counterscreen. max response, %. hit rate 12% among 300,000. AID 2314; in the data active means max response mostly above about 13%, no sharp cut-off; inactive means mostly below about 14%; further: read at 38.3 µM for the half of the compounds with a filed dose; 0% is about no effect
* hit, by the source's call; u = inconclusive; x = no result shown; + = active, no number. Many of the other results were omitted from the sample, so hits are more common in it than they were. Unless noted, the call rests on the fitted dose curve.

SMILES	SARS PLpro yeast	LmPK inh	NS1 inh	Shiga inhibitor	Tb PYK inh	CHX counter
Cc1ccc(NC(=S)Nc2ccc(Br)cc2)cc1	-1.1%	3.6%	-15.5%	17.4	3.3%	23.4
COc1ccc(C2(C)NC(=O)N(CC(=O)NC(C)c3ccc(CC(C)C)cc3)C2=O)cc1 (configuration not stated)	-1.4%	-1.8%	10.8%	-5.9	-9.7%	-1.1
COc1ccc(-c2nc(C#N)c(NCCc3ccccc3)o2)cc1	-0.8%	1.0%	0.7%	64.0*	6.0%	33.6*
CCCC(=O)NC(c1ccc(OC)cc1)c1ccc2cccnc2c1O (configuration not stated)	-4.2%	5.5%	-61.4%	-1.1	2.1%	-1.8
N/C(=N\OC(=O)c1ccc(Cl)c(Cl)c1)c1cccc(CSc2ccccn2)c1	0.5%	4.4%	2.9%	61.6*	3.9%	29.0*
O=C(Nc1ccccc1)OCCCCOC(=O)Nc1ccccc1	x	x	x	x	-1.1%	x
CCOC(=O)c1c(C)oc2nc(C)nc(NCc3ccccc3Cl)c12	x	x	x	x	-1.8%	x
CCOC(=O)c1cccc(NC(=O)CCS(=O)(=O)c2ccc3c(c2)CCN3C(=O)CC)c1	x	x	x	x	-19.8%	x
CNC(=O)c1cc2c(-c3ccccc3)nn(C)c2s1	-10.6%	-4.3%	-7.0%	17.0	5.2%	-1.8
Cc1ccc(C(=O)[C@H](C)CN2CCCCC2)cc1	x	x	x	x	0.1%	x
CC1(C(=O)O)CCCN1C(=O)c1cc2ccccc2s1 (configuration not stated)	x	x	x	x	4.3%	x
O=C(Nc1ccccc1Cl)C(=O)c1cn(CC(=O)N2CCOCC2)c2ccccc12	-0.7%	-13.3%	4.8%	46.1*	-1.0%	58.7*
Cc1ccsc1/C=N/NC(=O)c1nnn(-c2nonc2N)c1C	-1.2%	5.9%	-3.7%	19.8	0.1%	11.6*
CCC(=O)Nc1cc2nn(-c3ccccc3)nc2cc1Cl	0.2%	-1.2%	12.1%	79.9*	-8.9%	42.8*
O=C(N/N=C/c1ccc(F)cc1)c1ccc(OCc2ccccc2)cc1	0.2%	-0.4%	9.4%	16.6	24.0%	-2.2
Cc1ccc(OCc2ccc(C(=O)O)o2)c([N+](=O)[O-])c1	0.9%	3.7%	6.7%	21.9	-1.7%	13.3*
O=C(/C=C/c1ccccc1)NC(=S)NNC(=O)c1ccco1	11.8%	-2.8%	-25.0%	65.4*	-4.2%	20.4*
COc1cc2nc(Nc3cccc(C)c3)nc(N)c2cc1OC	x	x	x	x	-5.3%	x
O=[N+]([O-])c1ccc(N=Cc2sc3ccccc3c2O)cc1	-17.7%	-5.6%	0.1%	108.5*	-8.3%	43.2*
CCOC(=O)c1cccc(N2CC3CNC(=O)C2(C(=O)OC)N3C)c1 (configuration not stated)	-2.4%	x	x	x	0.7%	x
COc1ccc(N2Cc3cccc(C(=O)Nc4cccc(F)c4)c3C2=O)cc1	x	x	x	x	7.0%	x
CC1(C)Cc2c(cnn2-c2cccc(F)c2)C(NC(=O)Cn2cccn2)C1 (configuration not stated)	-5.8%	0.4%	2.8%	-5.4	6.4%	19.4*
OC[C@@H](O)C(O[C@@H]1O[C@@H](CO)[C@H](O)[C@H](O)[C@H]1O)[C@H](O)[C@@H](O)CO (some centres not stated)	x	x	x	x	-11.2%	x
CC(=O)Nc1cccc(NC(=O)CCN2C(=O)c3ccccc3S2(=O)=O)c1	u	x	x	x	-3.1%	x
CCOc1ccc(NC(=O)/C=C/c2ccccc2)c([N+](=O)[O-])c1	2.1%	-0.7%	-2.7%	28.9	-2.6%	25.2*
SMILES	SARS PLpro yeast	LmPK inh	NS1 inh	Shiga inhibitor	Tb PYK inh	CHX counter
Cc1cc(C)c(NC(=O)Cn2c(=O)n(-c3cccc(C(F)(F)F)c3)c(=O)c3c(C)c(C)sc32)c(C)c1	x	x	x	x	0.4%	x
Cc1cc(NCCCN)nc(-c2ccccc2O)n1	-0.1%	2.0%	-5.6%	42.9	2.6%	25.4*
COC(=O)c1c(NC(C)=O)sc2c1CCCC2	-8.4%	0.5%	-98.6%	-10.4	-13.7%	-4.8
COc1ccc(-c2csc(N3CCOCC3)n2)cc1OC	-2.9%	1.2%	0.8%	74.6*	u	51.3*
CCOc1ccccc1CNC(=O)c1sc2ncccc2c1-n1cccc1	x	x	x	x	-5.9%	x
CNc1nc(Cl)c(SC)c(NCc2ccc(F)cc2)n1	-5.1%	-3.6%	-9.7%	11.0	1.3%	-3.0
NS(=O)(=O)c1ccc(Nc2nc(-c3ccc(O)cc3)cs2)cc1	1.3%	-4.8%	u	16.7	-2.8%	1.6
C#CCCOC(=O)Nc1ccccc1	1.4%	-1.5%	-1.3%	21.5	4.2%	+
CN1CCN(C2CC(=O)N(c3ccc4c(c3)OCCO4)C2=O)CC1 (configuration not stated)	0.4%	6.0%	-5.1%	54.2	4.6%	34.4*
O=[N+]([O-])c1cccc(N=Cc2sc3ccccc3c2O)c1	1.3%	-6.0%	-4.0%	85.9*	x	38.1*
Cc1cccc(Nc2ncnc3nc[nH]c23)c1	u	-12.3%	-70.3%	64.6*	0.8%	38.5*
N#Cc1c(-c2cccs2)nc(SCc2ccc(Cl)cc2)[nH]c1=O	-1.9%	12.9%	8.9%	-5.7	1.9%	1.4
Cc1ccc(SCC(=O)Nc2ccc(S(=O)(=O)Nc3nccs3)cc2)cc1	4.4%	0.2%	-15.1%	-4.4	-11.2%	-7.5
C/C(=N\Nc1nccnc1Cl)c1ccc(O)cc1	-5.6%	-7.1%	-5.4%	28.7*	1.5%	25.6*
CC(C)(C)OC(=O)N/N=C/c1ccc(Br)cc1	-2.9%	-3.1%	x	104.7*	-0.9%	40.2*
Cc1ccc(S(=O)(=O)C(CNC(=O)COc2ccccc2)c2ccco2)cc1 (configuration not stated)	x	x	x	x	-0.3%	x
Cc1ccc(SCC(=O)NCCSC(C)(C)C)cc1	3.1%	3.1%	-0.2%	34.8	0.5%	28.5*
Cc1ccc(OCC(=O)Nc2ccc(F)cc2)c([N+](=O)[O-])n1	-1.8%	-1.5%	5.8%	+	-3.4%	56.4*
C/C(Cn1cnc([N+](=O)[O-])n1)=N\NC(=O)c1cccnc1	4.3%	2.8%	-1.8%	24.8	-1.2%	13.6*
O=C(Cc1cccs1)Nc1ccccn1	-0.7%	6.7%	u	3.1	-11.5%	-2.4

Source: PubChem
